Assay results published in PubChem BioAssay (EPA / NIEHS).
Calls of active or inactive are those of the source. The calls were made as follows: active = hit-call score of the fitted dose curve at least 0.9, where 1 is the maximum; inactive = score below 0.9.

Experiments:
Conditions in all cases: mRNA level, 48 h; actives raise or lower the signal
[1] = read-out: Lipoprotein lipase (LPL), LPL (gene 4023); test: LTEA_HepaRG_LPL: Life Technologies and Expression Analysis (LTEA) Assay for Lipoprotein lipase (LPL) using HepaRG (AID 2283515)
Procedure, shortened: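 Read-out is LPL transcript level by qRT-PCR, normalized to three housekeeping genes and fitted bidirectionally against the DMSO control. Human HepaRG cells received chemicals for 48 h at up to 100 uM.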

[2] = read-out: MicroRNA 122 (MIR122), gene 406906; test: LTEA_HepaRG_MIR122: Life Technologies and Expression Analysis (LTEA) Assay for MicroRNA 122 (MIR122) using HepaRG (AID 2283516); also: the transcript read is the microRNA miR-122
Procedure, shortened: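 HepaRG, 48 h exposure, 8-pt half-log from 100 uM, 0.5% DMSO; TaqMan qRT-PCR; bidirectional fit vs DMSO.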

[3] = read-out: matrix metalloproteinase-10 (MMP10), MMP10 (gene 4319); test: LTEA_HepaRG_MMP10: Life Technologies and Expression Analysis (LTEA) Assay for matrix metalloproteinase-10 (MMP10) using HepaRG (AID 2283517)
Procedure, shortened: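 Gain or loss of MMP10 mRNA is fitted relative to the 0.5% DMSO vehicle. The human hepatic line HepaRG receives a 48-hour serum-free exposure, in duplicate, with a maximum concentration of 100 uM.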

MYC, MYC (gene 4609) = test: LTEA_HepaRG_MYC: Life Technologies and Expression Analysis (LTEA) Assay for MYC using HepaRG (AID 2283518)
Procedure, shortened: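 MYC transcript changes, up or down relative to 0.5% DMSO, from TaqMan qRT-PCR normalized to three housekeeping genes. Human HepaRG cultures received chemicals for 48 h at eight half-log concentrations up to 100 uM, in duplicate.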

[4] = read-out: matrix metalloproteinase-3 (MMP3), MMP3 (gene 4314); test: LTEA_HepaRG_MMP3: Life Technologies and Expression Analysis (LTEA) Assay for matrix metalloproteinase-3 (MMP3) using HepaRG (AID 2283519)
Procedure, shortened: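 HepaRG, human; 48 h dosing, 8 conc. (max 100 uM, half-log), duplicate, 0.5% DMSO. Readout: MMP3 transcript by Fluidigm TaqMan qRT-PCR, ACTB/GAPDH/POLR2A-normalised. Gain or loss fitted vs DMSO.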

[5] = read-out: Paternally Expressed 10 (PEG10), PEG10 (gene 23089); test: LTEA_HepaRG_PEG10: Life Technologies and Expression Analysis (LTEA) Assay for Paternally Expressed 10 (PEG10) using HepaRG (AID 2283520);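 as to AC50: PEG10 transcript by qRT-PCR normalised to ACTB GAPDH and POLR2A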
Procedure, shortened: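 Chemicals tested on HepaRG cells for 48 h, highest concentration 100 uM. PEG10 expression assessed by qRT-PCR relative to DMSO control.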

[6] = read-out: Nuclear factor NF-kappa-B p105 subunit (Homo sapiens) (UniProt P19838); test: LTEA_HepaRG_NFKB1: Life Technologies and Expression Analysis (LTEA) Assay for Nuclear Factor Kappa B Subunit 1 (NFKB1) using HepaRG (AID 2283521)
Procedure, shortened: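 Differentiated human HepaRG cells in serum-free induction medium with 0.5% DMSO were exposed for 48 h to eight half-log concentrations, top 100 uM, in duplicate. NFKB1 mRNA measured by Fluidigm TaqMan qRT-PCR, normalised to ACTB, GAPDH and POLR2A; bidirectional fit versus DMSO.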

[7] = read-out: Protein phosphatase 2A (PPP2R4), PTPA (gene 5524); test: LTEA_HepaRG_PPP2R4: Life Technologies and Expression Analysis (LTEA) Assay for Protein phosphatase 2A (PPP2R4) using HepaRG (AID 2283522)
Procedure, shortened: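 Gene-expression endpoint in HepaRG hepatic cells: 48 h treatment across eight half-log concentrations up to 100 uM in 0.5% DMSO. PPP2R4 mRNA by qRT-PCR, normalized to three endogenous control genes.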

[8] = read-out: Phosphatase and tensin (PTEN), PTEN (gene 5728); test: LTEA_HepaRG_PTEN: Life Technologies and Expression Analysis (LTEA) Assay for Phosphatase and tensin (PTEN) using HepaRG (AID 2283523)
Procedure, shortened: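 Read-out is PTEN transcript level by multiplexed TaqMan qRT-PCR after 48 h chemical treatment of human HepaRG cultures in serum-free induction medium. Concentrations spanned 100 uM downward in half-log steps, 0.5% DMSO throughout; activity fitted in both directions against vehicle.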

[9] = read-out: solute carrier (SLC22A1), SLC22A1 (gene 6580); test: LTEA_HepaRG_SLC22A1: Life Technologies and Expression Analysis (LTEA) Assay for solute carrier (SLC22A1) using HepaRG (AID 2283524)
Procedure, shortened: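 HepaRG (human liver line), 48 h dosing in serum-free induction medium; 8 conc., half-log down from 100 uM, 0.5% DMSO vehicle, duplicates. Endpoint: SLC22A1 mRNA, qRT-PCR, housekeeping-normalized; gain/loss fit vs DMSO.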

[10] = read-out: Pyruvate Dehydrogenase Kinase 4 (PDK4), PDK4 (gene 5166); test: LTEA_HepaRG_PDK4: Life Technologies and Expression Analysis (LTEA) Assay for Pyruvate Dehydrogenase Kinase 4 (PDK4) using HepaRG (AID 2283525)
Procedure, shortened: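 In this multiplexed human HepaRG expression assay, cells are treated 48 h with test chemicals across an eight-point range starting at 100 uM. PDK4 mRNA changes, normalized to ACTB/GAPDH/POLR2A, are fitted in both directions relative to vehicle.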

[11] = read-out: NAD(P)H dehydrogenase [quinone] 1 (NQO1), NQO1 (gene 1728); test: LTEA_HepaRG_NQO1: Life Technologies and Expression Analysis (LTEA) Assay for NAD(P)H dehydrogenase [quinone] 1 (NQO1) using HepaRG (AID 2283526)
Procedure, shortened: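 Human HepaRG hepatic cells received chemicals for 48 h in serum-free induction medium with 0.5% DMSO, up to 100 uM. Expression was assessed by TaqMan qRT-PCR against housekeeping controls and fitted bidirectionally against DMSO.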

[12] = read-out: Nuclear factor erythroid 2-related factor 2 (Homo sapiens) (UniProt Q16236); test: LTEA_HepaRG_NFE2L2: Life Technologies and Expression Analysis (LTEA) Assay for Nuclear factor erythroid 2-related factor 2 (NFE2L2) Transcription Factor using HepaRG (AID 2283527)
Procedure, shortened: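 Transcript level of NFE2L2 is the read-out, measured by microfluidic TaqMan qRT-PCR and normalized to three housekeeping genes. Human HepaRG cultures received test chemical for 48 h at up to 100 uM in half-log steps. Gain or loss of signal is fitted relative to 0.5% DMSO.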

[13] = read-out: succinate dehydrogenase complex iron sulfur subunit B (SDHB), SDHB (gene 6390); test: LTEA_HepaRG_SDHB: Life Technologies and Expression Analysis (LTEA) Assay for succinate dehydrogenase complex iron sulfur subunit B (SDHB) using HepaRG (AID 2283528)
Procedure, shortened: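 HepaRG cells (~100,000/well, plated 48 h) exposed in duplicate for 48 h in serum-free induction medium to 8-point half-log series from 100 uM in 0.5% DMSO; mRNA by qRT-PCR normalised to ACTB, GAPDH, POLR2A; bidirectional fit versus DMSO.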

[14] = read-out: Signal transducer and activator of transcription 3 (Homo sapiens) (UniProt P40763); test: LTEA_HepaRG_STAT3: Life Technologies and Expression Analysis (LTEA) Assay for Signal transducer and activator of transcription (STAT3) using HepaRG (AID 2283529)
Procedure, shortened: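 Read-out is STAT3 mRNA level by qRT-PCR, normalized to three housekeeping genes, in human HepaRG liver cells treated for 48 h. Concentrations ran from 100 uM downward in half-log steps; curves were fitted for gain or loss relative to 0.5% DMSO.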

[15] = read-out: solute carrier (SLCO1B1), SLCO1B1 (gene 10599); test: LTEA_HepaRG_SLCO1B1: Life Technologies and Expression Analysis (LTEA) Assay for solute carrier (SLCO1B1) using HepaRG (AID 2283530)
Procedure, shortened: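 SLCO1B1 transcript levels were quantified by TaqMan qRT-PCR using three housekeeping genes for normalization. This followed 48 h chemical exposure (100 uM top, half-log, 8 points, 0.5% DMSO) of HepaRG liver cells, with gain or loss fitted relative to DMSO.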

[16] = read-out: sulfotransferase 2A1 (SULT2A1), SULT2A1 (gene 6822); test: LTEA_HepaRG_SULT2A1: Life Technologies and Expression Analysis (LTEA) Assay for sulfotransferase 2A1 (SULT2A1) using HepaRG (AID 2283531)
Procedure, shortened: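 Expression change of SULT2A1, by qRT-PCR with three housekeeping-gene normalization, was scored bidirectionally versus DMSO. Cells: differentiated HepaRG, dosed in duplicate for 48 h across 8 points, highest 100 µM, half-log dilution, 0.5% DMSO.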

[17] = read-out: Transforming Growth Factor (TGFA), TGFA (gene 7039); test: LTEA_HepaRG_TGFA: Life Technologies and Expression Analysis (LTEA) Assay for Transforming Growth Factor (TGFA) using HepaRG (AID 2283532)
Procedure, shortened: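 HepaRG (human liver line), 48 h exposure, 8 conc. half-log down from 100 uM, 0.5% DMSO vehicle, duplicates; serum-free induction medium. TGFA mRNA by TaqMan qRT-PCR, ACTB/GAPDH/POLR2A normalization; gain/loss fit vs DMSO.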

[18] = read-out: Transforming Growth Factor (TGFB1), TGFB1 (gene 7040); test: LTEA_HepaRG_TGFB1: Life Technologies and Expression Analysis (LTEA) Assay for Transforming Growth Factor (TGFB1) Transporter using HepaRG (AID 2283533)
Procedure, shortened: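 TGFB1 transcript measured by qRT-PCR with normalisation to three housekeeping genes (ACTB, GAPDH, POLR2A); human HepaRG line treated in duplicate for 48 hr with an 8-point series topping at 100 uM, 0.5% DMSO vehicle, bidirectionally fitted.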

TIMP1, TIMP1 (gene 7076) = test: LTEA_HepaRG_TIMP1: Life Technologies and Expression Analysis (LTEA) Assay for TIMP1 using HepaRG (AID 2283534)
Procedure, shortened: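 Bidirectional change in TIMP1 transcript versus 0.5% DMSO, measured by TaqMan qRT-PCR with three housekeeping genes for normalization. HepaRG human liver cells dosed 48 h in duplicate, top concentration 100 uM with half-log dilutions.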

Measured: AC50

Sequence of Nuclear factor NF-kappa-B p105 subunit (Homo sapiens) (P19838 whole entry, looked up): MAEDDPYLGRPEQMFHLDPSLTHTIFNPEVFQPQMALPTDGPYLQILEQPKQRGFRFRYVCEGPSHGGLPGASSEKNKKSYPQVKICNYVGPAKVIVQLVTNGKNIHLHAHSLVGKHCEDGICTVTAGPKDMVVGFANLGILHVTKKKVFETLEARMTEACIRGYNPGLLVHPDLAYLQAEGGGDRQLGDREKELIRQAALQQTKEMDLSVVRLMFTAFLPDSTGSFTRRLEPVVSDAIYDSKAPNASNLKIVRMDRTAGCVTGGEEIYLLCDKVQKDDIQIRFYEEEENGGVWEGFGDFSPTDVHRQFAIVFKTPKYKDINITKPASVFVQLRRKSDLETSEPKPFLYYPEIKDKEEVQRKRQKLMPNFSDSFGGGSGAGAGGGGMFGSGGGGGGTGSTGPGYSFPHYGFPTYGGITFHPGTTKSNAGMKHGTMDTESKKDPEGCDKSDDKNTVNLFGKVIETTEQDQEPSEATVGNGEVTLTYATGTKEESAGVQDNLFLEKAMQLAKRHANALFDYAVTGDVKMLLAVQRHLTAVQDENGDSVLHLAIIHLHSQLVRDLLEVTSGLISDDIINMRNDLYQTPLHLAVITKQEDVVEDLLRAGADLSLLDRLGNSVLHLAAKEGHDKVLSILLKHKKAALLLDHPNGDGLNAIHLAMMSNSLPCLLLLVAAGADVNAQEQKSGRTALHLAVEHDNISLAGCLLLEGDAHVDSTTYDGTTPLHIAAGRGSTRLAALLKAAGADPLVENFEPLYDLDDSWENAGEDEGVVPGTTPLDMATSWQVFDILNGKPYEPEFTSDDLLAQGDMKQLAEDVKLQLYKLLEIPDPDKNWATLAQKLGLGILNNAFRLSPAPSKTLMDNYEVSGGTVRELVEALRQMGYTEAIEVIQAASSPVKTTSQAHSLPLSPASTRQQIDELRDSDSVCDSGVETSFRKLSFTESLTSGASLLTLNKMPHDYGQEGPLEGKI
Sequence of Signal transducer and activator of transcription 3 (Homo sapiens) (P40763 whole entry, looked up): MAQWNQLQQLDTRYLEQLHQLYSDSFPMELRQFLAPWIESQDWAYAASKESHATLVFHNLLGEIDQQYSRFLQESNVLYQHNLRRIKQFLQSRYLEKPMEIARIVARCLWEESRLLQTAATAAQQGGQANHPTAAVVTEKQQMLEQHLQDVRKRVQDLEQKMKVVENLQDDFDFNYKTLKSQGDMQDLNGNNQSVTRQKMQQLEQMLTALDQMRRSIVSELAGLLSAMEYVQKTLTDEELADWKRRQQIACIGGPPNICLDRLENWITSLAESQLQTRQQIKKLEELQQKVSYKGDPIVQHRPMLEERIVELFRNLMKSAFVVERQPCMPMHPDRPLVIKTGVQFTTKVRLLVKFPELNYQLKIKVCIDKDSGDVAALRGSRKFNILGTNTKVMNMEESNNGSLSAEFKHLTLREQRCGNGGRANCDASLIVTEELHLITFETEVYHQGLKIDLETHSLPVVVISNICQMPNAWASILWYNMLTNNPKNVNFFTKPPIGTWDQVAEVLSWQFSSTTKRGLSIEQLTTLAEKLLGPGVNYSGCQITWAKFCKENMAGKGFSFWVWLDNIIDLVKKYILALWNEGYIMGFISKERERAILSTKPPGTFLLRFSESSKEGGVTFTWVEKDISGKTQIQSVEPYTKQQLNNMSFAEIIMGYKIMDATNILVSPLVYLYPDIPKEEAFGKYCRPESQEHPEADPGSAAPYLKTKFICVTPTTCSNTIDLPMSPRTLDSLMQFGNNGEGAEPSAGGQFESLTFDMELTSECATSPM
Sequence of Nuclear factor erythroid 2-related factor 2 (Homo sapiens) (Q16236 whole entry, looked up): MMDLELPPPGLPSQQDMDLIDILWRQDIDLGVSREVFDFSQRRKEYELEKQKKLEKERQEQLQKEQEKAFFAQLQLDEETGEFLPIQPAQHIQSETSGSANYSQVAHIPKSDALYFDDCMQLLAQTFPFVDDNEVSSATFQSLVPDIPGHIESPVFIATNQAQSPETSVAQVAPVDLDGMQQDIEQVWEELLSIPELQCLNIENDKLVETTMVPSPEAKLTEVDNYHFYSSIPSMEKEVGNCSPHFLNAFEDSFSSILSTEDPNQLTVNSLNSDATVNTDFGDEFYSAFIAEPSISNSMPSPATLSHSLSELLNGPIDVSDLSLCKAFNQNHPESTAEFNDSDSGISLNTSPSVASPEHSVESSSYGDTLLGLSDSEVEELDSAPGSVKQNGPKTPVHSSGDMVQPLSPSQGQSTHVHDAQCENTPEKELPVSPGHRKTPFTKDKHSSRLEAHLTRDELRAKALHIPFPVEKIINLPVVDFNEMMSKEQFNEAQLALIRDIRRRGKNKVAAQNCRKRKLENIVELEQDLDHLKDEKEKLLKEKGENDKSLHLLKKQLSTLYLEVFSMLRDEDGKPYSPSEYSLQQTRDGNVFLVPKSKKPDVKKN

O=C(O)Cc1cc(I)c(Oc2ccc(O)c(I)c2)c(I)c1
active: [1] 65.7 µM | [3] 81 µM | MYC, MYC (gene 4609) 91.3 µM | [5] 0.558 µM | [6] 71.8 µM | [9] 78.8 µM | [10] 0.00367 µM | [12] 85.6 µM | [15] 82.7 µM | [16] 79.5 µM | [17] 85.3 µM | [18] 79.5 µM
inactive: [2] | [4] | [7] | [8] | [11] | [13] | [14] | TIMP1, TIMP1 (gene 7076)

CCN(Cc1cccnc1)C(=O)c1cccc(Cl)c1[C@]1(C)C(=O)N(Cc2ccc(OC)cc2OC)c2ccc(Cl)cc21
inactive: [4] | [8] | [11] | [13] | [14] | TIMP1, TIMP1 (gene 7076)
active: [1] 10.4 µM | [2] 18.1 µM | [3] 17.7 µM | MYC, MYC (gene 4609) 25.3 µM | [5] 10.2 µM | [6] 26.5 µM | [7] 10.8 µM | [9] 21.7 µM | [10] 22.3 µM | [12] 16 µM | [15] 22.2 µM | [17] 13.6 µM | [18] 14.5 µM

CCCCOC(=O)CC(CC(=O)OCCCC)(OC(C)=O)C(=O)OCCCC
inactive: all assays above

Clc1ccccc1C(c1ccccc1)(c1ccccc1)n1ccnc1
active: [1] 89.8 µM | [2] 17.3 µM | [3] 25.2 µM | MYC, MYC (gene 4609) 20.5 µM | [7] 92.2 µM | [8] 87.2 µM | [9] 23.1 µM | [10] 28.3 µM | [12] 14.5 µM | [13] 90.5 µM | [15] 23.7 µM | [16] 23.3 µM | [17] 23.2 µM | [18] 91.9 µM
inactive: [4] | [5] | [6] | [11] | [14] | TIMP1, TIMP1 (gene 7076)

COc1cc(C(=O)NC2CCN(C)CC2)ccc1Nc1ncc2c(n1)N(C1CCCC1)CC(F)(F)C(=O)N2C
active: [1] 14 µM | [3] 26.3 µM | MYC, MYC (gene 4609) 14.7 µM | [4] 4.65 µM | [6] 11.7 µM | [7] 11.9 µM | [8] 12 µM | [9] 5.56 µM | [10] 22.2 µM | [12] 25.4 µM | [13] 12.7 µM | [14] 27.3 µM | [15] 7.47 µM | [18] 3.64 µM | TIMP1, TIMP1 (gene 7076) 11.9 µM
inactive: [2] | [5] | [11] | [17]

CC[C@H](NC(=O)c1cc(F)ccc1NS(=O)(=O)c1cccc2cccnc12)c1ccccc1
active: [2] 47.8 µM | [5] 19.1 µM | [9] 50.8 µM | [15] 77.6 µM | [16] 84.8 µM
inactive: all other assays above
